Source: PubChem BioAssay (NCI)
Several values for one entry are separate records, joined by “and”; a condition that tells them apart may be missing. Equal values may be shown once. Compounds without any hit were thinned out: in the full panel of roughly 83,000, 20% have a hit.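 Activity criterion: percent growth below 10, measured after cells in 96-well plates were exposed to a single compound concentration for 48 hours.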 Values without a mark were called inactive. Activity calls are given as the source filed them.

Tested on: HL-60(TB) leukemia
Assay: NCI-60 one-dose screen, 48 h (100 = growth as untreated, 0 = no growth, -100 = all killed)
Settings: 10 µM unless noted

Compound	growth
COc1cc(NCCCCCNC(C)C)c2ncccc2c1	104% and 58.4%
O/N=C/c1ccc(O)cc1O	96.9%
Clc1ccc(-c2ccc(CNCC3CCNCC3)o2)c(-c2ccccc2)c1	-62.3% (active)
Cc1ccc(S(=O)(=O)Nc2ccc3cc([N+](=O)[O-])ccc3c2[N+](=O)[O-])cc1	83.3% and 31%
COc1ccc(-c2cn(-c3cccc(C(=O)/C=C/c4ccc(O)c(OC)c4)c3)c(=O)[nH]2)cc1	-2.62% (active)
CCCCOc1ccc(Nc2cc(Cl)ccc2C(=O)O)cn1	87.2% and 103%
Cc1ccc2c(N/N=C\c3ccco3)cc(C)nc2n1	-53.3% (active)
O=C1C(Cl)=C(Oc2ccccc2)C(=O)c2ccccc21	76%
NCCN1CCN(c2nccc(-c3ccc4ccccc4c3)n2)CC1	34.3%
CCOC(=O)C#Cc1c(C(=O)OCC)nnn1[C@@H]1O[C@H](CO)[C@H]2OC3(CCCCC3)O[C@H]21	52.8%
C=C(C)[C@@H]1CC[C@]2(C(=O)N3CCN(C)CC3)CC[C@]3(C)[C@H](CC[C@@H]4[C@@]5(C)CC(=C/c6ccncc6)/C(=N/O)C(C)(C)[C@@H]5CC[C@]43C)[C@@H]12	40.4%
O=C(C[n+]1cccc2cc(Cl)ccc21)c1ccc2c(c1)CCCC2	-28.3% (active)
CCc1nc2cc(/C=C/C(=O)NO)ccc2c(=O)n1CCc1ccc(F)cc1	-7.3% (active)
